# Laboratory results from publication doi:10.1101/2025.02.07.636106.
# Target: Sodium/potassium-transporting ATPase subunit beta-3 (UniProt P54709)
# Test: cross-link between two proteins; co-fractionation; cross-linking mass spectrometry
substance,measurement,value
"Sodium/potassium-transporting ATPase subunit alpha-1, P05023",listed as a hit,yes
